In all, about 48,000 compounds went through this assay and about 13,000 (27%) showed an effect of 50% or more. The list shows a part of the results.

The experiment relates to Wolbachia pipientis. The experiment is described as follows: Anti-Wolbachia Cell-Based Screen. In kind it is functional. More on the design: scale not given: in the data most compounds retested in dose-response had high values. The settings on record: 5 µM.
Consider `CN1CCN(C(=O)N2CC[C@@](O)(c3ccccc3)[C@H]3CCCC[C@@H]32)CC1`, for which the “Percent Effect” value is given as -18.77%. As to `CC(C)Cc1nc(NC(=O)c2cccnc2)n[nH]1`, the “Percent Effect” value was determined as 118.7%. As to `CN(C)Cc1cnc2n1CCN(C(=O)Cc1ccsc1)CC2.O=C(O)C(F)(F)F`, the “Percent Effect” value was -7.652%. Take `C[C@@H]1CN(CC(C)(C)N2CCCCC2)CC[C@@]1(O)C1CC1`: the “Percent Effect” value is given as 22.77%. Take `O=C(NC1CCc2[nH]c(=O)ccc2C1)C1CCOCC1` (stereo not drawn): the “Percent Effect” value was -2.009%. As to `COCCN(C)C(=O)c1cc2c(s1)CCN2C(=O)C1CC1`, the “Percent Effect” value is 113.8%. For the compound `CN(C)CCNc1cc(-c2ncccc2C(F)(F)F)c2cc[nH]c2n1`, the “Percent Effect” value is reported as -6.362%.

On to `CC(=O)N1CCCC(c2nccnc2Nc2nc(C)cc(C)n2)C1` (stereo not drawn), for which the “Percent Effect” value came out at 92.16%.

Take `Cl.Fc1ccc(Cc2cnc(C3CCCN3)cn2)cc1` (stereo not drawn): the “Percent Effect” value worked out at 101.6%. The figure for `O=C1NCCCCC1NC(=O)N1CCCc2cc(F)ccc21` (stereo not drawn) is -6.196%; for `Cc1[nH]n(-c2ccccc2)c2nnc(N)c1-2` it is -6.219%. Turning to `Cc1nn(CC(C)C)c(N(C)C)c1CNCCS(C)(=O)=O`, the “Percent Effect” value was -9.669%. Take `CC(=O)N1CC(=O)N(c2ccccc2)CC12CCN(Cc1cccs1)C2.O=C(O)C(F)(F)F` (stereo not drawn): the “Percent Effect” value came to 4.365%. For the compound `CCN1C[C@H]2C3(CCN(C(=O)NC(C)C)CC3)CC[C@@]2(C(=O)NC)C1.O=C(O)C(F)(F)F`, the “Percent Effect” value is -18.02%.

With `O=C(NCc1nc2ccccc2[nH]1)c1cc2n(n1)CCCO2`, the “Percent Effect” value is recorded as 4.478%. With `Cc1cc(NC(=O)CN2CCCC(Cn3cncn3)C2)on1` (stereo not drawn), the “Percent Effect” value is given as 0.4633%. Take `Cc1cc(C)n(CCCN(C)C(=O)[C@H]2CCCO2)n1`: the “Percent Effect” value is on record as -6.91%. For the compound `O=C(NCCOc1ccc(F)c(F)c1)NCc1cccc(CO)c1`, the “Percent Effect” value is recorded as -4.638%. As for `CCc1nc(CN2CCCN(c3nc4ccccc4o3)CC2)no1`, the “Percent Effect” value was determined as 1.249%. As to `Cc1cccc(C(C(=O)N(C)Cc2ccco2)N(C)C)c1` (stereo not drawn), the “Percent Effect” value is listed as 9.844%. `O=C(CSC1CCc2ccccc2NC1=O)NCCc1ccco1` (stereo not drawn): the “Percent Effect” value is 9.555%. As to `CC(NC(=O)Cc1cc2c(cc1Cl)OCCO2)c1ccncn1` (stereo not drawn), the “Percent Effect” value is on record as -8.722%. As to `CCOc1ccc2cc(C(=O)N3CCn4c(CC)nnc4C3)[nH]c2c1`, the “Percent Effect” value is 104.5%.

Turning to `Cc1cc(C(=O)N2CCC(CCn3cccn3)CC2)c(C)o1`, the “Percent Effect” value is -7.806%. As to `CC(=O)N1CCC2(CC1)CC[C@@]1(C(=O)N(C)C)CN(S(C)(=O)=O)C[C@@H]21`, the “Percent Effect” value is -18.69%.

With `CCC(CNC(=O)Nc1cnn(CC)c1)N1CCc2ccccc2C1` (stereo not drawn), the “Percent Effect” value is 115.3%. Turning to `CCc1ccc(C(=O)N(CC(F)(F)F)C2CCCOC2)o1` (stereo not drawn), the “Percent Effect” value is listed as 5.996%. With `COCc1c(Br)cccc1NC(=O)CC(F)(F)F`, the “Percent Effect” value is listed as -8.675%. For `CC(C)NC(=O)c1cc2c(s1)CCN2c1ncccn1`, the “Percent Effect” value worked out at 92.76%. The figure for `CC(C)N[C@@H]1CO[C@H](CNC(=O)c2ccccc2)[C@H]1O` is -5.064%; for `N#CCCN(C(=O)CN1CCCC1c1ccccc1Cl)c1ccccc1` (stereo not drawn) it is -18.96%; for `CC(C)NC(=O)N1CCC2(CC1)CC[C@@]1(C(=O)N(C)C)CN(C)C[C@@H]21` it is -18.22%. Turning to `CCN1CCC(c2nc3ccc(NC(C)C)cn3n2)CC1.O=C(O)C(F)(F)F`, the “Percent Effect” value is given as -4.484%. Consider `Cc1nc(CN2C[C@@H](NS(=O)(=O)N(C)C)[C@H](C(C)C)C2)cs1`, for which the “Percent Effect” value is recorded as -0.9733%.

Take `COCCS(=O)(=O)NC(C)c1ccc(-n2nc(C)cc2C)cc1` (stereo not drawn): the “Percent Effect” value was -14.21%. For the compound `CCCN1Cc2cc(Br)ccc2OCC1=O`, the “Percent Effect” value is listed as 11.44%. `O=C(c1ccccc1F)N1CC(c2nc(C3CC3)no2)C1`: the “Percent Effect” value is 5.464%. Turning to `CCn1cc(NC(=O)NCC2(N3CCOCC3)CCSC2)cn1` (stereo not drawn), the “Percent Effect” value was -22.54%. For `NC(=O)C1(CCCc2ccncc2)CCCN1` (stereo not drawn), the “Percent Effect” value came to 96.03%. Turning to `CN(C)CC(=O)N1CCc2ncnc(-c3ccoc3)c2CC1`, the “Percent Effect” value is recorded as -8.225%. For `O=C(N[C@@H]1CCN(C(=O)c2cc[nH]c2)C[C@H]1O)c1ccccn1`, the “Percent Effect” value is on record as 16.73%. In the case of `CCC(=O)NC1CCCN(C(=O)Nc2cccc(COC(C)C)c2)C1` (stereo not drawn), the “Percent Effect” value is -15.38%. With `CC(=O)N1N=C(c2ccncc2)OC1C(=O)N(C)CCc1ccccc1` (stereo not drawn), the “Percent Effect” value is on record as 108.6%. As to `CCN1CCN(c2ccc(F)cc2C(C)NCc2ccncc2)CC1` (stereo not drawn), the “Percent Effect” value is listed as 0.6189%.

As to `CCCC1CN(CCOC)C(=O)c2cccnc2O1` (stereo not drawn), the “Percent Effect” value came out at 110.6%. For the compound `COCC(=O)N1CCC2(CC1)COC(COCc1ccccn1)C2.O=C(O)C(F)(F)F` (stereo not drawn), the “Percent Effect” value was -3.538%. The figure for `COC[C@@]12CCO[C@@H]1CCN(C(=O)Cc1ccccc1F)C2` is 7.252%; for `CNC(=O)[C@@H]1COC[C@H]2CN(C(=O)c3ccc(C)c(C)c3)C[C@H]21` it is -0.6496%. Turning to `CO[C@@H]1CCN(c2ncccn2)[C@H]1Cc1ccccc1`, the “Percent Effect” value is on record as -5.923%. Turning to `Cc1ccc(N2CCCC(NC(=O)CCc3ccccn3)C2=O)cc1` (stereo not drawn), the “Percent Effect” value is listed as -0.6334%. Turning to `OCCC1CN(c2nc(-c3ccncc3)nc3c2CCNCC3)CCO1` (stereo not drawn), the “Percent Effect” value is on record as -20.05%. For the compound `COCC(=O)N1CCCCC1c1nc(C)c2c(n1)N(CC1CC1)C(=O)C2` (stereo not drawn), the “Percent Effect” value was 105.7%. `Cc1noc(-c2ccc(N3CCC[C@H]3CO)nc2)n1`: the “Percent Effect” value came to 4.962%. In the case of `CCOC(=O)C1CCN(CCCc2nnnn2-c2ccccc2)CC1`, the “Percent Effect” value was 10.8%. Take `CCc1nnc2n1CCN(C(=O)c1cc3c(F)cccc3[nH]1)C2`: the “Percent Effect” value came out at 92%. The same measure for `CCn1cc(S(=O)(=O)Nc2nc3c(s2)CC(C)CC3)cn1` (stereo not drawn): 98.13%; for `Cc1ccsc1C(Cc1ccccc1)NC(=O)CSCC(N)=O` (stereo not drawn): -6.461%. The same measure for `Cc1csc(C(=O)NCCN2CCC(c3cccs3)CC2)c1`: 131.4%. Take `O=C1OCCN1CC(=O)N1C[C@H]2CC[C@@H]1CN(C(=O)c1ccccn1)C2`: the “Percent Effect” value is on record as -8.504%. Turning to `CSc1ccc2cc(CN(C)CCO)c(=O)[nH]c2c1`, the “Percent Effect” value is recorded as -7.247%. With `O=C(c1ccco1)N1CC[C@@H]2O[C@@H](COCC3CCOCC3)CC[C@@H]21`, the “Percent Effect” value was -0.1018%.

On to `COc1cccc(NC(=O)N(CCO)Cc2ccsc2)c1`, for which the “Percent Effect” value is on record as 1.126%. Consider `CC(=O)N1CCCC2(CN(Cc3ccc(F)cc3)CCO2)C1.O=C(O)C(F)(F)F` (stereo not drawn), for which the “Percent Effect” value was found to be -7.517%.

With `Cc1nn(-c2ccccn2)c(C)c1[C@@H]1C=C[C@@H](NC(=O)NC(C)C)C1`, the “Percent Effect” value is 4.559%.

`CC(C)(C)c1ncc2c(n1)CN(C(=O)C(C)(C)n1cccc1)C2`: the “Percent Effect” value was 2.811%.

`O=C(N1CCCC1)N1CCN(Cc2cccnc2)c2ncccc2C1.O=C(O)C(F)(F)F.O=C(O)C(F)(F)F`: the “Percent Effect” value is 101.8%. In the case of `CC(CNC(=O)N1CCNC(=O)CC1)Cc1cccs1` (stereo not drawn), the “Percent Effect” value is listed as 17.79%.

For the compound `CN1CCCN(c2nc3c(cnn3C(C)(C)C)c(=O)[nH]2)CC1`, the “Percent Effect” value came to -5.062%.

In the case of `Cc1c(I)cccc1C(=O)NCC1(CO)CC1`, the “Percent Effect” value was -20.46%. For the compound `Cc1cccc(C(C)(C)NC(=O)CS(=O)(=O)CC(C)C)c1`, the “Percent Effect” value is 15.34%. Consider `COc1ccc2cc(C3CN(C(=O)C4CCOCC4)CCO3)ccc2c1` (stereo not drawn), for which the “Percent Effect” value is recorded as -17.44%.

Turning to `CCCc1nc(C)cc(N2CCNC(C(=O)NC3CC3)C2)n1` (stereo not drawn), the “Percent Effect” value came to -8.099%. The same measure for `COc1cccc(CN2CCCCC2c2n[nH]cc2-c2cc(C)no2)c1.Cl` (stereo not drawn): 78.4%; for `CN(C)CC(c1ccccc1)N(C)C(=O)c1cccc(NCC(=O)O)c1` (stereo not drawn): 104.1%. As to `CCNC(=O)C1(Cc2cc(-c3ccc(C)cc3)no2)CCCN(C)C1` (stereo not drawn), the “Percent Effect” value stood at 151.7%. The same measure for `CCc1nccn1CCC(=O)N1CCCC1c1ccc(F)cc1` (stereo not drawn): 18.71%; for `CSc1cccc(CC(=O)N[C@@H]2CCNC[C@H]2O)c1`: -1.267%; for `CCCc1cc(C(=O)N(Cc2cccnc2)Cc2cccnc2)[nH]n1`: -21.08%. For `CC(CNC(=O)c1ccc(F)cc1Cl)N1CCCC1` (stereo not drawn), the “Percent Effect” value stood at 2.022%. For `COc1nccnc1N1CCN(Cc2cccc(C)c2)C(=O)C1`, the “Percent Effect” value is -1.846%. The figure for `CCN(CC(=O)NC(C)C)S(=O)(=O)N1CCC(C)C1` (stereo not drawn) is 1.094%; for `CCN(Cc1nccn1C)C(=O)c1ccc(NCc2ccc(C)o2)nc1` it is 12.06%; for `CCOC1CC2(CCN(Cc3cccn3C)CC2)C1.O=C(O)C(F)(F)F` it is 0.1287%. For `Cc1nn(C)c(C)c1NC(=O)CN1CCCC1c1noc(C2CC2)n1` (stereo not drawn), the “Percent Effect” value was -4.679%. Regarding `Cc1ccc(-c2nc(CN(Cc3ccco3)C3CCS(=O)(=O)C3)cs2)o1` (stereo not drawn), the “Percent Effect” value is on record as 9.055%. With `Cc1c[nH]nc1C1CCN(C(=O)CC2CCCC2)C1` (stereo not drawn), the “Percent Effect” value amounted to 140.5%. On to `CN(Cc1cncnc1)[C@@H]1CN(C(=O)C2CC2)[C@@H]2CCCO[C@H]12.O=C(O)C(F)(F)F`, for which the “Percent Effect” value was found to be 103.9%.

On to `Cc1ncnc2c1CCN(Cc1ccccn1)CC2.O=C(O)C(F)(F)F.O=C(O)C(F)(F)F`, for which the “Percent Effect” value is -3.635%. The figure for `Cc1cc(=O)[nH]c(NC2CCN(S(=O)(=O)c3ccccc3)CC2)n1` is 124.4%; for `CC(=O)N1CCC2(CCN(CC3CCCCC3)C2)CC1` it is -14.93%; for `CCn1ccnc1CN1CCN(CC(O)c2ccccc2)CC1` (stereo not drawn) it is -0.4709%. As for `N#CC1(C(=O)NCCCNc2ccc(C(F)(F)F)cn2)CCCC1`, the “Percent Effect” value is given as -0.7429%. For `COc1cccc(NC(=O)c2nc3ccccc3n(C)c2=O)c1`, the “Percent Effect” value is 124.2%.

Source of the values: ChEMBL document CHEMBL3988442, “University of Dundee, Small-Polar-MMV Screening Library” (2021).
